Laboratory results taken from PubChem BioAssay (NCATS).
“And” between values parts separate entries of the source, which are not always exact repeats. Equal values may be shown once. Records with an inconclusive call do not appear. The source made the active and inactive calls. Unless noted, calls come from the whole dose curve; as a rule, active = well fitted curve in the direction sought with a large enough effect; inconclusive = small, poorly fitted or top-dose-only effect, or another doubt; inactive = no such curve, though single readings can be large; an effect the other way counts as inactive or inconclusive.

Columns and labels:
[1] = qHTS for compounds that reverse cellular toxicity of Amyloid beta (A-beta) peptide in yeast: LOPAC Validation Assay (AID 720559);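 note: plate controls were DMSO for no effect and equimolar ferric chloride plus clioquinol rescue for full effect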
Procedure, shortened: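 Here, A-beta-toxic yeast grow with test compounds at 30 C for 48 hr before optical density at 600 nm is recorded; data are normalized against DMSO and the FeCl3-clioquinol control.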

[2] = qHTS for Activators of Parkin Expression: LOPAC Validation Assay (NLuc Reporter) (AID 720572; note: potency is the fitted concentration of half-maximal effect)
Procedure, shortened: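 Neuronal line stably carrying a FLuc/NLuc coincidence reporter under the Parkin promoter, seeded 24 h, then dosed in 7-point series for 24 h at 37 C. NLuc luminescence read after FLuc; normalized to DMSO and positive control (100%).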

[3] = qHTS for Activators of Parkin Expression: LOPAC Validation Assay (FLuc Reporter) (AID 720573;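 note: 0% = DMSO and 100% = positive control compounds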)
Procedure, shortened: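 Readout is FLuc luminescence from neuronal reporter cells (Parkin promoter, FLuc plus NLuc) after 24 h compound exposure in dose response. Values normalized to neutral DMSO and positive-control compounds.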

[4] = molecular target: T1, Hexokinase-4 (Homo sapiens) + Glucokinase regulatory protein (Homo sapiens) (UniProt P35557+Q14397); experiment: qHTS assay for inhibitors of recombinant human GCK-GKRP interaction: Diaphorase-coupled assay (AID 743205)
T1 sequence (P35557 whole entry, looked up): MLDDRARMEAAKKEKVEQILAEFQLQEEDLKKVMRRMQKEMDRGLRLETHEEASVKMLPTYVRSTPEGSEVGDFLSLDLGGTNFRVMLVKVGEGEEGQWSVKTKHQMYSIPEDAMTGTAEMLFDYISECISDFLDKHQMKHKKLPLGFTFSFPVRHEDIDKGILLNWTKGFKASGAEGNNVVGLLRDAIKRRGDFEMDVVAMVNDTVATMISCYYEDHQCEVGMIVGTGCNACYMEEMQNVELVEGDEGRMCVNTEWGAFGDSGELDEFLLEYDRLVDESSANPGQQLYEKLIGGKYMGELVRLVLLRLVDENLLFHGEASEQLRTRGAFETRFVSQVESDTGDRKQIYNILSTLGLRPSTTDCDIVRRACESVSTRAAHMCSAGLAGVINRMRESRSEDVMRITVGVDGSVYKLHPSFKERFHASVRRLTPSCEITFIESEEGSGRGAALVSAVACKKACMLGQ
T1 sequence (Q14397 whole entry, looked up): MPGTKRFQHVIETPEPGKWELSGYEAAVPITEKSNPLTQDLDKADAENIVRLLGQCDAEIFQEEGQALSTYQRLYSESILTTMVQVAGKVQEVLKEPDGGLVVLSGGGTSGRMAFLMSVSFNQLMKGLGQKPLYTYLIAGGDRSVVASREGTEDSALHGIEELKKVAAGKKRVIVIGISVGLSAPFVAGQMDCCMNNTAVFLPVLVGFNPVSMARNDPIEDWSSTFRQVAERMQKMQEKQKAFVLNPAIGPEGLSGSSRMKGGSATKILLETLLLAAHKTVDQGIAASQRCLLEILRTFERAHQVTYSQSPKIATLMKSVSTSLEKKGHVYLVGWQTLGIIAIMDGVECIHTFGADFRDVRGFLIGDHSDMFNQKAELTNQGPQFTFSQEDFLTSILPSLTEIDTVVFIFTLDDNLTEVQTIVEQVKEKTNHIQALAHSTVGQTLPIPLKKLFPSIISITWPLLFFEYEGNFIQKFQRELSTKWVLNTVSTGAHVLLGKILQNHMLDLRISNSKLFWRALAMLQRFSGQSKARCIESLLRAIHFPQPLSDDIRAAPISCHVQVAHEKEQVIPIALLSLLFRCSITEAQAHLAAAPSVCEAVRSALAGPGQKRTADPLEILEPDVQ
Procedure, shortened: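 Signal derives from resorufin generated by diaphorase, linked to GCK turnover of glucose (5 mM) and ATP (0.4 mM). Enzyme complex was added after a 20-minute compound preincubation and monitored for 30 minutes.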

[5] = molecular target: T1, Hexokinase-4 (Homo sapiens) + Glucokinase regulatory protein (Homo sapiens); experiment: qHTS assay for inhibitors of recombinant human GCK-GKRP interaction: ADP-Glo assay (AID 743206);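 note: plate controls were DMSO plus enzyme for no effect and no enzyme for full effect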
Procedure, shortened: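 GST-GCK and FLAG-GKRP (15 nM each in the dispensed mix, with 2 uM S6P) react with 0.4 mM ATP and 5 mM glucose (final) in Hepes pH 7.6 for 60 min at room temperature. ADP is measured by ADP-Glo luminescence.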

[6] = molecular target: T1, Hexokinase-4 (Homo sapiens) + Glucokinase regulatory protein (Homo sapiens); experiment: qHTS assay for inhibitors of recombinant human GCK-GKRP interaction: HTRF assay (AID 743207);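 note: 0% = DMSO with GCK present and -100% = DMSO wells lacking GCK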
Procedure, shortened: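 Titration screening format: recombinant GST-GCK and FLAG-GKRP at 5 nM, S6P at 2 uM, labelled anti-tag antibodies, 60 min at RT, dual-wavelength HTRF readout.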

[7] = qHTS Assay for Identifying Gametocytocidal Compounds (AID 743244); note: potency is the fitted concentration of half-maximal effect;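 for max response: % is set by controls: 0 for no effect and ±100 for the full control effect; actives lower the fluorescent signal which means gametocytes are killed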; conditions: P. falciparum 3D7 stage III-V gametocytes, alamarBlue, 72 h; max response: stronger effect = lower value
Procedure, shortened: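 In this qHTS viability screen, late-stage 3D7 gametocytes are incubated with compound for 72 h, then with alamarBlue for 24 h; reduced resorufin fluorescence marks killing.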

[8] = molecular target: Tyrosine-protein kinase Yes (Homo sapiens) (UniProt P07947); experiment: qHTS for small molecule inhibitors of Yes1 kinase: Primary Screen (AID 686947);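 note: plate controls were DMSO with enzyme for no effect and no-enzyme DMSO wells for full effect; nearly all actives have a fitted effect of over 60% in size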
Tyrosine-protein kinase Yes (Homo sapiens), sequence (P07947 whole entry, looked up): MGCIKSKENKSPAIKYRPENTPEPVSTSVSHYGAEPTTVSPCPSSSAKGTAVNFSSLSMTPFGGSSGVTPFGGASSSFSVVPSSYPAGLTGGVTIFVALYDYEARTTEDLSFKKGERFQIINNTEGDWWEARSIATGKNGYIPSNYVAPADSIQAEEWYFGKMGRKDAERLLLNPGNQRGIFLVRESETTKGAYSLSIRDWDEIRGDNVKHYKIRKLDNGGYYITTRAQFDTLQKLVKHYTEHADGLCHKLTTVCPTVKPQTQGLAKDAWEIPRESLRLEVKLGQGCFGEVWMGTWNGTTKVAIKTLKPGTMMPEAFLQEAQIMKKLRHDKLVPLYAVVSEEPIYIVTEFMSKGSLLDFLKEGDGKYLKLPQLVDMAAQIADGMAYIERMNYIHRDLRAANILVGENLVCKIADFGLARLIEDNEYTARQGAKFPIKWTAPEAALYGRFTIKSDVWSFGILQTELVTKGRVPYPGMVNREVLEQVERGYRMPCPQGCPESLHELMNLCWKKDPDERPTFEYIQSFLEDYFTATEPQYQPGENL
Procedure, shortened: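 Yes1 (4 nM) preincubated 20 min with compound, then 60 min room-temperature reaction with 0.1 mM ATP and 0.3 mg/mL poly(E4Y) in pH 7.5 Tris, 10 mM MgCl2. ADP measured by ADP-Glo luminescence, normalised to enzyme/no-enzyme controls.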

[9] = qHTS for small molecule inhibitors of Yes1 kinase: Counter Assay (AID 686950);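 note: no kinase present so only ADP-Glo detection of a fixed ADP amount is tested; luminescence from ADP-Glo reporting ADP in a fixed ATP and ADP mixture; 0% = DMSO wells with ATP plus ADP and -100% = ATP-only wells without ADP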
Procedure, shortened: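 Enzyme-free ADP-Glo interference check: compounds were preincubated 20 min in buffer, then an ATP/ADP mix (0.08 mM ATP, 0.02 mM ADP final) was added for 60 min at room temperature before two-step ADP-Glo luminescence detection.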

[10] = qHTS profiling for inhibitors of Plasmodium falciparum (3D7) proliferation (AID 743322; call rule not given here;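 note: infected erythrocytes exposed to compound for 72 h before lysis; 100% = DMSO vehicle wells and 0% = 0.29 µM artemisinin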); conditions: P. falciparum 3D7 proliferation; at 28.7 µM (top of the series) unless noted
Procedure, shortened: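 Erythrocytes infected with P. falciparum (0.3% parasitemia, 2.5% hematocrit) incubated with compounds 72 h at 37 C, 5% CO2. Lysis with saponin/Triton buffer containing SYBR Green I, overnight at room temperature in the dark; DNA fluorescence (485/535 nm) normalised to 0.29 uM artemisinin and DMSO.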

[11] = qHTS profiling for inhibitors of Plasmodium falciparum (DD2) proliferation (AID 743323; call rule not given here); conditions: lower = more inhibition; at 28.7 µM (top of the series) unless noted
Procedure, shortened: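 SYBR Green fluorescence (ex 485, em 535 nm) of lysed cultures gives parasite DNA content; wells normalized to artemisinin (0.29 uM) and DMSO controls. Infected red cells: 0.3% parasitemia, 2.5% hematocrit, 72 h, 37 C.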

N=c1c[n+](N2CCOCC2)[n-]o1
inactive: outcome [1] | Potency [2] | outcome [3] | outcome [4] | outcome [5] | outcome [6] | max response [7] 8.18%

NC(N)=NCCC[C@H](N)C(=O)O
inactive: outcome [1] | Potency [2] | outcome [4] | outcome [5] | outcome [6] | max response [7] -1.84% and -1.95%

NC(=O)c1ncn([C@@H]2O[C@H](CO)[C@@H](O)[C@H]2O)c1N
121%: activity, percent of control [11]
104%: remaining parasite growth % (stronger effect = lower value) [10]
inactive: outcome [8] | outcome [9] | max response [7] -0.312% and 4.68%

CC(C)(C(=O)O)c1ccc(C(O)CCCN2CCC(C(O)(c3ccccc3)c3ccccc3)CC2)cc1 (centres undefined)
inactive: outcome [1] | Potency [2] | outcome [3] | outcome [4] | outcome [5] | outcome [6]

COCCOC(=O)C1=C(C)NC(C)=C(C(=O)OC/C=C/c2ccccc2)C1c1cccc([N+](=O)[O-])c1 (centres undefined)
active: Potency [2] 5.17 µM
inactive: outcome [1] | outcome [4] | outcome [5] | outcome [6] | max response [7] 2.31% and 20.4%

CCN(CC)CCNC(=O)c1cc(Cl)c(N)cc1OC
inactive: outcome [1] | Potency [2] | outcome [4] | outcome [5] | outcome [6] | max response [7] -1.62%

Nc1ncnc2c1ncn2[C@@H]1O[C@H](CO)[C@@H](O)[C@H]1O
inactive: outcome [1] | Potency [2] | outcome [4] | outcome [5] | outcome [6] | max response [7] -0.147% and 30.2%

CN1CCN(C2Cc3ccccc3Sc3ccc(Cl)cc32)CC1 (centres undefined)
inactive: outcome [1] | Potency [2] | outcome [4] | outcome [5] | outcome [6]

C#CCN(C)Cc1ccccc1
inactive: outcome [1] | Potency [2] | outcome [4] | outcome [5] | outcome [6] | max response [7] 14.1% and 13.7%

CC1=C(CC(=O)O)c2cc(F)ccc2/C1=C\c1ccc(S(C)(=O)=O)cc1
inactive: outcome [1] | Potency [2] | outcome [4] | outcome [5] | outcome [6]

CCCCCCCCCCCCCCCC(=O)NCCO
inactive: outcome [1] | Potency [2] | outcome [4] | outcome [5] | outcome [6] | max response [7] -1.98% and 26.2%

NC1CCN(c2cccc(Cl)n2)CC1
inactive: outcome [1] | Potency [2] | outcome [4] | outcome [5] | outcome [6] | max response [7] 1.41% and 17.3%

Nc1cc(=O)[nH]c(N)n1
inactive: outcome [1] | Potency [2] | outcome [4] | outcome [5] | outcome [6] | max response [7] -11.1% and 4.42%

CNCC(O)c1ccc(O)c(O)c1 (centres undefined)
inactive: outcome [1] | Potency [2] | outcome [4] | outcome [5] | outcome [6]

CC(C)(C)[C@]1(O)CCN2C[C@H]3c4ccccc4CCc4cccc(c43)[C@@H]2C1
inactive: outcome [1] | Potency [2] | outcome [4] | outcome [5] | outcome [6] | max response [7] 13.6% and 4.8%

COc1cc(C)c(Cc2cnc(N)nc2N)cc1OC
inactive: max response [7] -2.96%

CN(C)CC[C@@H](c1ccc(Cl)cc1)c1ccccn1
44.8%: activity, percent of control [11]
inactive: outcome [1] | Potency [2] | outcome [4] | outcome [5] | outcome [6]
85.4%: remaining parasite growth % (stronger effect = lower value) [10]

CCN(CC)C(C)CN1c2ccccc2Sc2ccccc21 (centres undefined)
inactive: outcome [4] | outcome [5] | outcome [6] | max response [7] 2.08% and 2.32%

Nc1nc2c(ncn2CCC(CO)CO)c(=O)[nH]1
inactive: max response [7] -1.67%

N[C@H](C(=O)O)c1ccc(O)cc1
inactive: max response [7] -1.91%

O=Cc1ccccc1C=O
inactive: max response [7] -3.58%

C[C@H](N)[C@H](O)c1cccc(O)c1
inactive: max response [7] 5.58%

NS(=O)(=O)c1cc2c(cc1C(F)(F)F)NC(Cc1ccccc1)NS2(=O)=O (centres undefined)
inactive: max response [7] 5.19%

OCc1cc(C(O)CNCCCCCCOCCCCc2ccccc2)ccc1O (centres undefined)
active: Potency [7] 10 µM
inactive: outcome [1] | Potency [2] | outcome [5] | outcome [6]

CCCCN(CCCC)CCCOC(=O)c1ccc(N)cc1
inactive: max response [7] 0.616%

C[C@](N)(Cc1ccc(O)cc1)C(=O)O
inactive: outcome [4] | outcome [5] | outcome [6] | max response [7] 18.5% and 8.95%

CCCCC/C(C=O)=C\c1ccccc1
inactive: max response [7] 8.31%

CC(C)(C)C(=O)NCCCC(=O)O
inactive: max response [7] 2.51%

CC(=O)OCC(=O)[C@@]1(O)CC[C@H]2[C@@H]3CCC4=CC(=O)CC[C@]4(C)[C@H]3C(=O)C[C@@]21C
inactive: outcome [1] | Potency [2] | outcome [4] | outcome [5] | outcome [6] | max response [7] -5.84%

Cc1ncc(COP(=O)(O)O)c(C=O)c1O
inactive: max response [7] 5.05%

CCCOC(=O)c1ccccc1
inactive: max response [7] -2.44%

CCOC(=O)[C@H](CCc1ccccc1)N[C@@H](C)C(=O)N1C(=O)N(C)C[C@H]1C(=O)O
inactive: max response [7] 6.96%

Nc1ccc(S(=O)(=O)Nc2ccccc2)cc1
inactive: max response [7] -2.25%

COc1cc2[nH]c(=O)[nH]c(=O)c2cc1OC
inactive: max response [7] 5.15%

CSc1ccc2c(c1)C(N1CCN(C)CC1)Cc1ccccc1S2 (centres undefined)
active: Potency [7] 12.6 µM
inactive: outcome [1] | Potency [2] | outcome [5] | outcome [6]

CCOc1ccc2ccccc2c1C(=O)N[C@@H]1C(=O)N2[C@@H]1SC(C)(C)[C@@H]2C(=O)O
inactive: max response [7] -1.05%

CS(=O)(=O)c1ccc([C@@H](O)[C@@H](CF)NC(=O)C(Cl)Cl)cc1
inactive: max response [7] 23.9%
